Reference: PubChem BioAssay (NCI)
Compounds without any hit were thinned out: in the full panel of roughly 79,000, 15% have a hit. No stated cut-off is given here; in the data, active means growth inhibition above about 70%; inactive means the rest. Where a SMILES comes first, the peptide text is derived from it. [ ]: non-standard residue; d: D form. ξ: configuration not given here. ξH = NC(Cc1c[nH]cn1)C(=O)O

Experiments:
[1] = NCI Yeast Anticancer Drug Screen. Data for the rad50 strain (AID 155);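 further: 0% = growth of vehicle-only cultures of the same strain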; conditions: S. cerevisiae rad50 strain growth inhibition; at 50.0 µM; hits give high values
Method in brief: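 DNA repair mutant yeast, compound exposure, growth read-out; inhibition is taken relative to vehicle.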

[2] = NCI Yeast Anticancer Drug Screen. Data for the mec2-1 strain (AID 157); conditions: S. cerevisiae mec2-1 strain, at 50.0 µM, hits give high values
Method in brief: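 Each compound was tested on mec2-1 yeast, a strain altered in DNA damage repair or cell cycle control. Growth inhibition is reported relative to vehicle.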

[3] = NCI Yeast Anticancer Drug Screen. Data for the sgs1 mgt1 strain (AID 161);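 further: 0% = growth of cultures given vehicle only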; conditions: S. cerevisiae sgs1 mgt1 strain, at 50.0 µM, hits give high values
Method in brief: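 Mutant yeast exposed to compound; growth scored against vehicle-only wells.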

[4] = NCI Yeast Anticancer Drug Screen. Data for the cln2 rad14 strain (AID 165);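 further: 0% = growth equal to vehicle treated cultures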; conditions: S. cerevisiae cln2 rad14 strain, at 50.0 µM, hits give high values
Method in brief: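 Test compounds were added to cln2 rad14 yeast cultures; inhibition of growth was then determined by comparison with vehicle treatment.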

[5] = NCI Yeast Anticancer Drug Screen. Data for the bub3 strain (AID 167); conditions: S. cerevisiae bub3 mutant strain, at 50.0 µM, hits give high values
Method in brief: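 In this screen, a yeast mutant lacking normal mitotic checkpoint function is challenged with compound. Relative growth versus vehicle gives the inhibition value.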

[6] = NCI Yeast Anticancer Drug Screen. Data for the mlh1 rad18 strain (AID 175); conditions: S. cerevisiae mlh1 rad18 strain growth inhibition; at 50.0 µM; hits give high values
Method in brief: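 Inhibition values reflect reduced growth of mutant yeast versus vehicle-treated controls following compound exposure; the mutations affect DNA damage repair.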

Measured: growth inhibition

O=C1CN(c2ccccc2)CC(=O)N2Cc3ccccc3CN12
inactive: [1] -4.05% | [2] 1.2% | [3] 9.8% | [4] 17.1% | [5] 16.7% | [6] 14.7%

O=C(CC(=O)Nc1ccccc1)NNC(c1cc(N=Nc2ccc(Br)cc2)ccc1O)P(O)O (stereo not drawn)
inactive: [1] -4.65% | [2] 6.25% | [3] -10.4% | [4] -3.2% | [5] -14% | [6] -38%

O=C(O)c1ccc(NC(=S)Nc2ccc(C(=O)O)cc2)cc1
inactive: [1] -13.5% | [2] -0.15% | [3] 19.9% | [4] -7.4% | [5] -6.15% | [6] -22.9%

O=[N+]([O-])c1ccc(OP2(Oc3ccc([N+](=O)[O-])cc3)=NP(Oc3ccc([N+](=O)[O-])cc3)(Oc3ccc([N+](=O)[O-])cc3)=NP(Oc3ccc([N+](=O)[O-])cc3)(Oc3ccc([N+](=O)[O-])cc3)=NP(Oc3ccc([N+](=O)[O-])cc3)(Oc3ccc([N+](=O)[O-])cc3)=N2)cc1
inactive: [1] -4.5% | [2] -7.9% | [3] -6.35% | [4] -3.7% | [5] -1.65% | [6] -17.2%

CC1=CC(=O)c2cccc(NC3=NCCO3)c21
inactive: [1] -31.3% | [2] -20.8% | [3] -2.95% | [4] -28.9% | [5] -2% | [6] -29.2%

CCC(=O)Oc1cc(C(C)(C)C)c(OC(=O)CC)cc1C(C)(C)C
inactive: [1] 3.45% | [2] -13.9% | [3] 10.6% | [4] 12.3% | [5] 10.9% | [6] 35.4%

Nc1ccccc1SC1CC(=O)N(c2ccc(I)cc2)C1=O (stereo not drawn)
inactive: [1] -6.8% | [2] -15.7% | [3] -7.5% | [4] 13.8% | [5] 9.55% | [6] 2.35%

CC[P+](C)(C)c1ccccc1
inactive: [1] 30.9% | [2] -0.8% | [3] 2.1% | [4] 7.55% | [5] 11.7% | [6] 2.75%

O=C(O)/C=C/S(=O)(=O)Cc1ccccc1
inactive: [1] 8.7% | [2] -6.4% | [3] 2.7% | [4] -27.3% | [5] 7.5% | [6] 6.75%

CS/C(=C\c1ccc(C(=O)c2ccc(C)cc2)n1C)S(C)=O (stereo not drawn)
inactive: [1] 16.6% | [2] 15.2% | [3] 42.4% | [4] 11.1% | [5] -0.7% | [6] 35.5%

O=c1[nH]c(/C=C(\O)c2ccncc2)nc2ccccc12
inactive: [1] -7.6% | [2] -23.2% | [3] -6.45% | [4] 12% | [5] -9% | [6] -17.9%

C=CCN(C)C(=O)CCCCCCCC1C(CCCCCCCC)C2(Cl)C(Cl)=C(Cl)C1(Cl)C2(Cl)Cl (stereo not drawn)
inactive: [1] 30.7% | [2] 4.35% | [3] 8.6% | [4] -20.5% | [5] -1.5% | [6] -8.35%

Cc1nc2ccccc2[nH]1
inactive: [1] 3.8% | [2] -31.1% | [3] -4% | [4] 5.85% | [5] 3.45% | [6] 8.8%

CC1CCCN(C(=O)Nc2ccccc2)C1 (stereo not drawn)
inactive: [1] 14.4% | [2] -0.8% | [3] -10.2% | [4] 10.4% | [5] 4.65% | [6] 1.15%

NCC(=O)NC(Cc1cnc[nH]1)C(=O)NCC(=O)O (stereo not drawn) (H-Gly-[ξH]-Gly-OH)
inactive: [1] -3.45% | [2] 7.9% | [3] -0.2% | [4] -31.6% | [5] 6.2% | [6] 5.15%

NC(=O)C(=O)N/N=C1/c2ccccc2CC1C1(O)C(=O)Nc2c(Cl)cc(Cl)cc21 (stereo not drawn)
inactive: [1] 50.4% | [2] 30.9% | [3] 38.5% | [4] 16.6% | [5] 3.55% | [6] 44.2%

Cc1ccc([N+](=O)[O-])cc1NC(=O)Oc1cc(=O)oc2ccccc12
inactive: [1] 3.2% | [2] 6.8% | [3] -6.9% | [4] -18.1% | [5] 1.7% | [6] -0.75%

O=[N+]([O-])c1ccc(CS(=O)(=O)c2cccs2)o1
inactive: [1] 39% | [2] 12.8% | [3] 19.1% | [4] -6.25% | [5] 19.5% | [6] 16.6%

O=[N+]([O-])c1ccc(/C=N\NC(=S)Nc2ccc3cn[nH]c3c2)cc1
inactive: [1] 19.9% | [2] 14.6% | [3] 7.6% | [4] -1.7% | [5] 17.4% | [6] -9.65%

CCOc1ccccc1NC(=O)c1ccc(Cl)cc1
inactive: [1] -9.8% | [2] 18% | [3] -6.75% | [4] 5.35% | [5] 14.3% | [6] -4.6%

Cc1cc(OCc2ccc3ccccc3c2)ccc1Nc1cc(=O)[nH]c(=O)[nH]1
inactive: [1] 3.65% | [2] 33.6% | [3] 18.6% | [4] -4.55% | [5] 33.6% | [6] 24.4%

N=c1c2c(ncn1N)CCN(Cc1ccccc1)C2
inactive: [1] -8.55% | [2] 7.35% | [3] -11.4% | [4] -71.8% | [5] -6% | [6] -32.8%

CC(C)C(C)(O)CO (stereo not drawn)
inactive: [1] -21.9% | [2] 1.75% | [3] -1.2% | [4] 16.8% | [5] -6.2% | [6] -13.7%

CCOC(=O)C[C@@]1(C)C(=O)O[C@H](c2ccccc2)N1C(=O)c1ccccc1
inactive: [1] 13.2% | [2] 6.4% | [3] 14.2% | [4] 29.9% | [5] 11.8% | [6] 15.1%

COC(=O)c1ccccc1N(C)C(=O)c1cc(OC)c(OC)c(OC)c1
inactive: [1] -27.4% | [2] -37% | [3] -5.75% | [4] -11.1% | [5] -19.4% | [6] -8.85%

CC(C)(C)c1ccc(O)c(C(O)c2cccnc2)c1 (stereo not drawn)
inactive: [1] 18.7% | [2] 16.6% | [3] 16.5% | [4] 13.9% | [5] 29.8% | [6] 39.2%

OCCS
inactive: [1] -7.35% | [2] 5.25% | [3] -8.4% | [4] -21.8% | [5] -3.45% | [6] -4.25%

CN(C)CCC(CCN(C)C)=NO
inactive: [1] -37.2% | [2] -49.1% | [3] 3.4% | [4] 15.5% | [5] -31.4% | [6] -12.1%

C=C1C(=O)OC2/C=C(\C)CC/C=C(/C=O)C(OC(=O)C(C)C)C(O)C12 (stereo not drawn)
inactive: [1] -12.2% | [2] -55.4% | [3] 17.6% | [4] -7.25% | [5] -42.1% | [6] -31.6%

O=C(O)c1cccc(Br)c1
inactive: [1] 4.85% | [2] -19.1% | [3] -8.4% | [4] -38.2% | [5] -5.7% | [6] -5.5%

COC(=O)C1CCC(=O)N1C(c1ccc(OC)cc1)c1ccc(OC)cc1 (stereo not drawn)
inactive: [1] -26.6% | [2] 25.6% | [3] 13.4% | [4] 12.6% | [5] 8.3% | [6] 6.7%

CC1(C)CC2(C)Sc3ccccc3N2C(=S)N1 (stereo not drawn)
inactive: [1] -35.6% | [2] -2.15% | [3] 13.8% | [4] -19.6% | [5] -0.75% | [6] 17.9%

FC1(F)ON2CCc3ccccc3C2[C@H]1c1ccccc1 (stereo partly drawn)
inactive: [1] 13.3% | [2] 14.7% | [3] 10.2% | [4] 10% | [5] 22.4% | [6] -50%

O/N=C1/CCCCC1NO (stereo not drawn)
inactive: [1] -17.9% | [2] -22.9% | [3] -32.2% | [4] 15.7% | [5] -10.8% | [6] -19.7%

CNc1ccc(Cl)cc1S(=O)(=O)c1ccccc1[N+](=O)[O-]
inactive: [1] 3.2% | [2] 16.4% | [3] 24.8% | [4] 23.3% | [5] 5.65% | [6] -7.05%

COc1ccc(Cc2c[nH]c3cc(OC)c(OC)cc23)cc1OC
inactive: [1] -22.8% | [2] -9% | [3] 18.9% | [4] -57.8% | [5] 10.1% | [6] -1.4%

CCNC(=O)NCc1cc(C)ccc1C
inactive: [1] 7.85% | [2] -12.2% | [3] -11.4% | [4] 19.2% | [5] 6.45% | [6] 12.1%

CCCc1ccc(N)cc1
inactive: [1] 3.25% | [2] -38.4% | [3] -9.1% | [4] -18.1% | [5] -24.4% | [6] -15.7%
